# N370S GC: qHTS Assay for Inhibitors and Activators of N370S glucocerebrosidase as a Potential Chaperone Treatment of Gaucher Disease. Lysosomal acid glucosylceramidase (Homo sapiens), P04062. N370S GC spleen homogenate, 4MU-glucoside fluorescence. Potency, µM (top dose mostly 59.4 µM), inactives show at the highest dose activity change, negative = inhibition, most hits filed as inhibitors. 330,000 compounds, 0.092% hits. AID 2101, 2009;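 further: potency means the concentration at half of the fitted maximal effect; 0% = full enzyme activity and -100% = no enzyme basal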
# a7 integrin act: qHTS for Activators of Integrin-Mediated Alleviation for Muscular Dystrophy; alpha7betagal myoblasts, beta-gal FDG fluorescence, 48 h; Potency, µM (highest dose often 38.3 µM), for inactives: top-dose activation, most hits filed as activators; 350,000 compounds, 0.064% hits;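 further: potency means the concentration at half of the fitted maximal effect; 100% = response of the positive control SU9516; nearly all actives have a fitted effect of over 60% in size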
#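 Alpha7betagal+/- myoblasts (passage 13) were plated 16-24 hr, then exposed to compounds (1:260 dilution of DMSO stock) for 48 hours at 37C. After MPER lysis, β-galactosidase reporter activity was read as FDG fluorescence (ex 480/em 540) after 30 minutes.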
# CBFb RUNX1 block: qHTS Assay for Compounds Blocking the Interaction Between CBF-beta and RUNX1 for the Treatment of Acute Myeloid Leukemia. 230,000 tested, under 10 active. AlphaScreen CBFb-His/RUNX1-biotin binding, biochemical. Potency, µM (doses to about 59.8 µM), inactives show at the highest dose activity, negative = inhibition, usual class: inhibitors. Runt-related transcription factor 1 (Homo sapiens) + Core-binding factor subunit beta …; further: % of control where 0% means no effect
#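 Compounds were screened at multiple concentrations against a preformed CBF-beta(His)/RUNX1(biotin) complex (30 nM of each) for 15 min at room temperature, followed by 90 min with nickel and streptavidin beads and AlphaScreen reading.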
# ClpP mod: qHTS Assay for Activators of ClpP; purified B. subtilis ClpP, FRET peptide cleavage, 20 min; AID 651965, 2013; 340,000 compounds, 1.9% hits; Potency, µM (highest dose often 57.5 µM), without a hit: top-dose activity change, negative = active; ATP-dependent Clp protease proteolytic subunit (Bacillus subtilis (strain 168)), P80244; active means well fitted falling curve with a large enough effect; inconclusive means small, poorly fitted or top-dose-only effect; inactive means no such curve, though single readings can be large or run the other way; further: potency means the concentration at half of the fitted maximal effect; the source files actives as falling curves though it sought activators and does not explain the sign; nearly all actives have a fitted effect of over 65% in size
# Target sequence (P80244 whole entry, looked up): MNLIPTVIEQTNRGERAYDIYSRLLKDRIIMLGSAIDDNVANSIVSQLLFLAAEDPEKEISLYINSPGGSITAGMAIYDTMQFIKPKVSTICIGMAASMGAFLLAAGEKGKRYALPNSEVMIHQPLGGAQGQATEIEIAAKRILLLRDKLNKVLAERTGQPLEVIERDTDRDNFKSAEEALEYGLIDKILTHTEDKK
#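 Purified B. subtilis ClpP, 10 microg/mL final in Tris/HCl pH8 with KCl, BSA, glycerol and Tween-20, cleaved an Abz/nitrotyrosine-quenched decapeptide. Fluorescence (ex 320, em 430) was read at 0 and 20 min at room temperature. Delta was normalized to 5.8 microM ADEP and DMSO/no-enzyme controls.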
# GRP78 ERSR act: qHTS for Inducers of the Endoplasmic Reticulum Stress Response (ERSR) in Human Glioma: qHTS; 420,000 compounds, 0.02% hits; U87-MG GRP78 promoter luciferase reporter, 16 h; Potency, µM, for the others: at the highest dose activation, hits mostly activators; further: potency means the concentration at half of the fitted maximal effect; series mostly up to about 76 µM; % of control where 0% means no effect; nearly all actives have a fitted effect of over 35% in size
#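 ERSR induction read as luciferase luminescence (Bright-Glo, 10 min at room temperature) in stably transfected human U87-MG glioma cells exposed to compounds for 16 h, using GRP78 as sensor.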
# Anesthetic bind: qHTS Assay for Identification of Novel General Anesthetics | Potency, µM (top dose mostly 77.5 µM), for the others: at the highest dose activity change, negative = displacement, actives largely listed as inhibitors | AID 485281, 2010 | 350,000 compounds, 0.074% hits | apoferritin/1-aminoanthracene competitive binding, fluorescence; further: potency means the concentration at half of the fitted maximal effect; on the % scale 0 is the no-effect control and ±100 the full control effect; nearly all actives have a fitted effect of over 20% in size
# Target sequence (P02791 2-175 limits assumed): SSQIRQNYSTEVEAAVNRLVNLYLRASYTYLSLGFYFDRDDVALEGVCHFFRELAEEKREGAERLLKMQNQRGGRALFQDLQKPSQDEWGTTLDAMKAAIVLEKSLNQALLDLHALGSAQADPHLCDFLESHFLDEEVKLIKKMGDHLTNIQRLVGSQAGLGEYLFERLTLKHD
#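 Concentration-response curves derived by four-parameter Hill fitting of normalized fluorescence, where compounds displaced 1-AMA from 10 uM horse apoferritin following a brief 10 min room-temperature incubation; propofol titration acted as positive control.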
# * hit, by the source's call; ? = inconclusive; . = no result shown. Only a selection was taken, and hits are over-represented in it overall. Unless noted, the call rests on the fitted dose curve; in most records, active means well fitted curve in the direction sought with a large enough effect; inconclusive means small, poorly fitted or top-dose-only effect, or another doubt; inactive means no such curve, though single readings can be large; an effect the other way counts as inactive or inconclusive.
SMILES,N370S GC,a7 integrin act,CBFb RUNX1 block,ClpP mod,GRP78 ERSR act,Anesthetic bind
CC1(C(=O)Nc2cccc(C(F)(F)F)c2)Cc2ccccc2C(=O)O1 (stereo not drawn),.,.,.,0%,-3%,16µM*
NC(=NCCCCCCN=C(N)/N=C(\N)Nc1ccc(Cl)cc1)/N=C(\N)Nc1ccc(Cl)cc1,6.3µM*,.,3%,-1%,-11%,?
O=C(NCCc1ccccc1)c1ccc(S(=O)(=O)N2CCCCC2)cc1,.,-15%,.,-2%,0%,.
CCOC(=O)c1cnn(-c2nc(-c3cccc(F)c3)cs2)c1C(F)(F)F,10%,13%,26%,28µM*,-1%,-12%
N=c1c(C(=O)NC2CCCCC2)cc2c(=O)n3ccccc3nc2n1Cc1cccnc1,-4%,0%,.,.,0%,44%
Cc1ccccc1-c1nc2c(s1)CCc1onc(-c3ccc(Cl)cc3)c1-2,4%,7%,.,?,-2%,.
CC(=O)NC(CCS(C)(=O)=O)C(=O)Nc1ccccc1Cl (stereo not drawn),15%,9%,5%,16µM*,-3%,-5%
COc1cccc(-c2nn(C)c3sc(C(=O)NCc4ccco4)cc23)c1,10%,11%,-8%,22µM*,5%,-13%
CCCCCCCCCCCCCCCCOC(=O)N1CCN(/[N+]([O-])=N/Oc2ccc([N+](=O)[O-])cc2[N+](C)=O)CC1,.,.,.,.,-2%,.
COc1ccc(CNC(C)C2COc3ccccc3O2)c(OC)c1 (stereo not drawn),3%,-19%,11%,28µM*,-6%,-6%
COc1ccc(OCc2cc(=O)[nH]c3ccccc23)cc1,1%,-18%,.,16µM*,-1%,-12%
O=c1c(-c2nnc(SCc3ccc(Cl)cc3Cl)o2)cccn1Cc1ccccc1,?,-4%,6%,3.2µM*,-3%,-14%
C/C(Cc1ccccc1)=N\NC(=O)C1CCCCC1,4%,-2%,-2%,28µM*,-6%,-9%
COC(CNC(=O)c1c[nH]c2ccc(S(=O)(=O)N3CCC4(CC3)OCCO4)cc2c1=O)OC,-2%,0%,3%,22µM*,1%,-7%
Cn1c(/C=N/n2cnnc2)nc2ccccc21,5%,-38%,7%,14µM*,-2%,6%
CCOc1ccc(NC(=O)c2cn(CC(C)C)c(=O)c3c2c2ccccc2n3C)cc1,3%,-25%,-5%,-4%,1%,2%
CCN(CC)c1ccc(C2C(C(=O)OCCOC)=C(C)NC3=C2C(=O)CC(C)(C)C3)cc1 (stereo not drawn),16%,-23%,0%,28µM*,-1%,2%
COCC1CCCN(Cc2ccc3c(c2)CN(C(=O)c2cccnc2OC)CCO3)C1 (stereo not drawn),.,.,.,.,0%,.
COc1ccccc1-c1ccnc(-n2ncc(C(=O)NCC3(N4CCOCC4)CCCC3)c2C)n1,.,.,.,.,3%,.
CC(=O)Nc1ccc(/C=C/c2ccnc3ccccc23)cc1,.,.,.,32%,-2%,.
COc1cc2nc(N(C)C)nc(NC3CCN(C)CC3)c2cc1OC,.,.,.,4%,.,.
Cc1cc(C)nc(S[C@H]2C[C@@H](C(=O)N3CCN(c4ccccc4F)CC3)N(Cc3ccccc3C(F)(F)F)C2)n1,.,.,.,.,5%,.
Nc1nc(N)c2c(Oc3ccc(F)cc3)cccc2n1,.,.,.,4%,-1%,.
COC1C(OC(=O)/C=C/C=C/C=C/C=C/C(=O)O)CCC2(CO2)C1C1(C)OC1CC=C(C)C (stereo not drawn),.,.,.,.,4%,.
Cc1cccc(C)c1NC(=S)NCCc1ccc(O)c(O)c1,6%,-20%,-1%,-25%,16µM*,1%
Cc1ccc(-c2cc(C)nc3nc(N)nn23)cc1,-2%,-2%,7%,14µM*,2%,-11%
CNC(=O)COc1ccccc1C(=O)Nc1ccc2c(c1)oc1ccccc12,12%,6%,5%,4µM*,-13%,47%

# Source: PubChem BioAssay (National Center for Advancing Translational Sciences (NCATS))
